We go through three compounds from PubChem BioAssay (EPA / NIEHS).

Experiment [1] is described as follows: ATG_CRE_CIS: Attagene CIS-FACTORIAL HepG2 Assay for human cAMP Responsive Element (CRE) binding protein 3 (AID 2282926). Particulars: HepG2 CRE cis-reporter, Attagene multiplexed mRNA; actives raise or lower the signal. Put shortly: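 HepG2 cells transiently transfected with a multiplexed reporter library (CRE-driven unit among them) were dosed for 24 h. Reporter mRNA was quantified by RT-PCR, fluorescent labelling, HpaI digestion and capillary electrophoresis, with bidirectional fitting against DMSO baseline.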

The target of experiment [2] is CCAAT/enhancer-binding protein beta (Homo sapiens) (UniProt P17676). Nature of the experiment: ATG_C_EBP_CIS: Attagene CIS-FACTORIAL HepG2 Assay for human CCAAT/Enhancer Binding Protein (C/EBP) beta (AID 2282927). The conditions noted are these: HepG2 Attagene cis-factorial transcription factor reporter; actives raise or lower the signal. Put shortly: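 HepG2, transient MRTU transfection, 24 h treatment. RT-PCR plus CE fluorescence; DMSO negative control, bidirectional fit.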
Chain of CCAAT/enhancer-binding protein beta (Homo sapiens) (P17676 whole entry, looked up): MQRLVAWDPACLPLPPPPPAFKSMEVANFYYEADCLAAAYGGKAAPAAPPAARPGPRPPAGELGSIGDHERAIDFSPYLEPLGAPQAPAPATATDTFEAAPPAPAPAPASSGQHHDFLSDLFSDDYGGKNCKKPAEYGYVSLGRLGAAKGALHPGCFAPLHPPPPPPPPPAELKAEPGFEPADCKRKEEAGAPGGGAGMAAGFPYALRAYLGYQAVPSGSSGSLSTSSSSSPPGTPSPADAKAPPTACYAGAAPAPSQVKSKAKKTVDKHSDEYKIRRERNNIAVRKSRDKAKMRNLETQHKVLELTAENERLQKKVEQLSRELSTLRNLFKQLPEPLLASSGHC

A short description of experiment [3]: ATG_CMV_CIS: Attagene CIS-FACTORIAL HepG2 Assay for human CMV (Internal Marker) (AID 2282928).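 Note: endpoint acts as a background internal control marker rather than a target.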 Particulars: HepG2 CMV promoter reporter, transcription factor profiling; actives raise or lower the signal. Summed up: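 HepG2 cells transiently transfected with multiple cis-regulated reporter units; 24 h compound exposure. Reporter mRNA quantified by RT-PCR, 6-FAM primer-extension labeling, HpaI digestion and capillary electrophoresis; bidirectional fitting against DMSO baseline.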

Experiment [4] in a line: ATG_DR4_LXR_CIS: Attagene CIS-FACTORIAL HepG2 Assay for human Liver X Receptor (LXR), DR4 submotif (AID 2282929). The conditions noted are these: HepG2 Attagene DR4 cis-reporter, mRNA transcription; actives raise or lower the signal. Put shortly:
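HepG2 cells transiently transfected with cis-promoter-driven multiplexed reporter units (DR4 element) were dosed for 24 h. Reporter mRNA was quantified by RT-PCR, fluorescent primer extension, HpaI digestion and capillary electrophoresis; bidirectional fitting versus DMSO baseline.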

For experiment [5], the target named is Aryl hydrocarbon receptor (Homo sapiens) (UniProt P35869). The experiment in a line: ATG_Ahr_CIS: Attagene CIS-FACTORIAL HepG2 Assay for human Aryl Hydrocarbon Receptor (Ahr) (AID 2282930). The conditions noted are these: HepG2 AhR cis-factorial reporter transcription; actives raise or lower the signal. Summed up: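 Endogenous factor activity is tracked through cis-promoter reporter units transfected into HepG2 cells. Transcript levels at 24 h are read by fluorescent RT-PCR and capillary electrophoresis, with activity in either direction scored relative to DMSO.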
Chain of Aryl hydrocarbon receptor (Homo sapiens) (P35869 whole entry, looked up): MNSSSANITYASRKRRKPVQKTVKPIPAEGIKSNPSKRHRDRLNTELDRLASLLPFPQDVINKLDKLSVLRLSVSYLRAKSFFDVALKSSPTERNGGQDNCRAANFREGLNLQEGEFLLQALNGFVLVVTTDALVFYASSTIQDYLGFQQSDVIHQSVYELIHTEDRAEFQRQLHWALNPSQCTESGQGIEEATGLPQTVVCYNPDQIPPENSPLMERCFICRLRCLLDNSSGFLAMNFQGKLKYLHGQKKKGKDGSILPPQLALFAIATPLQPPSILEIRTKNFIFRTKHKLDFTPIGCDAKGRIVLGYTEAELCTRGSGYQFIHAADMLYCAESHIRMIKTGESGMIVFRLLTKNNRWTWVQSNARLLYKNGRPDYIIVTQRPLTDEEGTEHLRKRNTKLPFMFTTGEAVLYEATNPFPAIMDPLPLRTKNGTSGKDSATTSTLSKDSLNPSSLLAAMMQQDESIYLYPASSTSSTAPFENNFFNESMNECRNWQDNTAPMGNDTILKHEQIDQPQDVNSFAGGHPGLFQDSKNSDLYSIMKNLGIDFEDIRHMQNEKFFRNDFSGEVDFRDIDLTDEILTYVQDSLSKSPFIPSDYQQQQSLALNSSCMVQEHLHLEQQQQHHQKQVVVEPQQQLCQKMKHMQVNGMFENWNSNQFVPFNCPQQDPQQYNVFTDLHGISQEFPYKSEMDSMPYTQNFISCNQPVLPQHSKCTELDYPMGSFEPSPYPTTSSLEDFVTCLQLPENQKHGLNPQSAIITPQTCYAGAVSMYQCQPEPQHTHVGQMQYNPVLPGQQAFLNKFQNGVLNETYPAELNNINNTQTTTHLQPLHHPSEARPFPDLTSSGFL

Experiment [6] can be described thus: ATG_AP_1_CIS: Attagene CIS-FACTORIAL HepG2 Assay for human Activator Protein 1 (AP-1) (AID 2282931). The conditions noted are these: HepG2 Attagene cis-factorial AP-1 reporter mRNA; actives raise or lower the signal. Summed up:
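HepG2 cells transiently transfected with cis-element-driven multiplex reporter units; 24 h compound exposure. Reporter mRNA quantified by RT-PCR, FAM-labelled fragments resolved by capillary electrophoresis; bidirectional fit versus DMSO baseline.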

Experiment [7] in a line: ATG_AP_2_CIS: Attagene CIS-FACTORIAL HepG2 Assay for human Activator Protein 2 (AP-2) (AID 2282932). The conditions noted are these: HepG2 AP-2 cis-reporter, Attagene transcription factor profiling; actives raise or lower the signal. Put shortly:
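Multiplexed mRNA reporter assay in HepG2: cis-regulated units report endogenous factor activity after 24 h treatment. Fluorescence from capillary electrophoresis of RT-PCR products gives the signal, with DMSO as baseline.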

Experiment [8] can be described thus: ATG_BRE_CIS: Attagene CIS-FACTORIAL HepG2 Assay for human Bone Morphogenetic Protein (BMP) Response Element (BRE) (AID 2282933). The conditions noted are these: HepG2 BMP response element reporter, Attagene transcription factor profiling; actives raise or lower the signal. Put shortly: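 Endogenous transcription factor activity at a BMP response element was monitored in transfected HepG2 cells 24 h after dosing. Fluorescent RT-PCR products were resolved by capillary electrophoresis, and activity was fitted in both directions versus DMSO.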

Experiment [9] has as its target Retinoic acid receptor alpha (Homo sapiens) (UniProt P10276). The experiment in a line: ATG_DR5_RAR_CIS: Attagene CIS-FACTORIAL HepG2 Assay for human Retinoic Acid Receptor Alpha (RARE), DR5 submotif (AID 2282934).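 For AC50: reporter responds to endogenous RAR alpha beta and gamma in HepG2 not RARA alone.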 The conditions noted are these: HepG2 Attagene cis-factorial RARE DR5 reporter, mRNA; actives raise or lower the signal. Put shortly:
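After 24 h of chemical exposure, transiently transfected HepG2 cells were lysed for total RNA; the DR5-regulated reporter transcript was quantified via RT-PCR and capillary electrophoresis, with activity fitted bidirectionally against DMSO.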

The target of experiment [10] is Transcription factor E2F1 (Homo sapiens) (UniProt Q01094). The experiment in a line: ATG_E2F_CIS: Attagene CIS-FACTORIAL HepG2 Assay for human E2F Transcription Factor 1 (AID 2282935). The conditions noted are these: HepG2 Attagene cis-reporter, E2F reporter RNA transcripts; actives raise or lower the signal. Summed up:
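Measures reporter transcript levels via RT-PCR with capillary electrophoresis detection in HepG2 cells harboring cis-regulated reporter units; 24 h post-dose; bidirectional curve fitting with DMSO as baseline.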

Experiment [11] can be described thus: ATG_E_Box_CIS: Attagene CIS-FACTORIAL HepG2 Assay for human Enhancer Box (E-box) (AID 2282936). The conditions noted are these: HepG2 E-box cis-reporter transcription, actives raise or lower the signal. Put shortly: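 First, HepG2 cells receive multiple cis-regulated reporter constructs by transient transfection. Next, chemicals are applied for 24 h. Finally, reporter mRNA is quantified via RT-PCR and capillary electrophoresis, with DMSO as baseline.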

Experiment [12] is described as follows: ATG_M_61_CIS: Attagene CIS-FACTORIAL HepG2 Assay for M61 Transcription Factor (Internal Marker) (AID 2282937). Particulars: HepG2 Attagene CIS-FACTORIAL M61 internal marker reporter; actives raise or lower the signal. Summed up:
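HepG2 cells transiently transfected with cis-element-driven multiple reporter transcription units, dosed for 24 h. Reporter mRNA measured by RT-PCR, 6-FAM primer-extension labelling, HpaI digestion and capillary electrophoresis; bidirectional fit versus DMSO baseline.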

The nature of experiment [13]: ATG_EGR_CIS: Attagene CIS-FACTORIAL HepG2 Assay for human Early Growth Response 1 (EGR1) (AID 2282938). The conditions noted are these: HepG2 Attagene CIS-FACTORIAL EGR reporter mRNA; actives raise or lower the signal. Summed up:
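HepG2 cells transiently transfected with cis-promoter-driven multiplexed reporter transcription units; reporter mRNA measured 24 h after compound dosing by RT-PCR, 6-FAM primer extension, HpaI digestion and capillary electrophoresis. Bidirectional fit versus DMSO baseline.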

The nature of experiment [14]: ATG_M_19_CIS: Attagene CIS-FACTORIAL HepG2 Assay for M19 Transcription Factor (Internal Marker) (AID 2282939). The conditions noted are these: HepG2 Attagene CIS-FACTORIAL M19 internal marker reporter; actives raise or lower the signal. Summed up:
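Background-control endpoint from a multiplexed HepG2 reporter panel. Cells carrying cis-regulated reporter constructs are treated 24 h, then reporter transcripts are amplified, fluorescently labelled and sized by capillary electrophoresis. DMSO defines baseline.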

A short description of experiment [15]: ATG_ERE_CIS: Attagene CIS-FACTORIAL HepG2 Assay for Estrogen Response Element (ERE) (AID 2282940). Particulars: HepG2 ERE cis-reporter, Attagene RNA transcript; actives raise or lower the signal. Summed up:
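Cells used were human hepatoma HepG2, transfected with multiple reporter transcription units under cis-regulatory promoters. Reporter mRNA, read 24 h post-dosing via fluorescent RT-PCR products on capillary electrophoresis, was fitted bidirectionally relative to DMSO.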

Experiment [16] in a line: ATG_Ets_CIS: Attagene CIS-FACTORIAL HepG2 Assay for human Erythroblast Transformation Specific (ETS) (AID 2282941). Particulars: HepG2 ETS cis-reporter transcription, actives raise or lower the signal. Put shortly:
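HepG2 cells transiently transfected with cis-promoter reporter transcription units were dosed for 24 h; reporter mRNA was measured by RT-PCR, 6-FAM primer extension, HpaI digestion and capillary electrophoresis, with bidirectional fitting against DMSO baseline.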

The target of experiment [17] is Hepatocyte nuclear factor 3-beta (Homo sapiens) (UniProt Q9Y261). The experiment in a line: ATG_FoxA2_CIS: Attagene CIS-FACTORIAL HepG2 Assay for human Forkhead box A2 (FOXA2) (AID 2282942). Particulars: HepG2 cis-reporter transcription factor activity, 24 h; actives raise or lower the signal. Summed up: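 HepG2 cells transiently transfected with multiple cis-regulated reporter transcription units, dosed for 24 h. Reporter mRNA measured by RT-PCR, 6-FAM labelling, HpaI digestion and capillary electrophoresis; bidirectional fitting against DMSO baseline.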
Chain of Hepatocyte nuclear factor 3-beta (Homo sapiens) (Q9Y261 whole entry, looked up): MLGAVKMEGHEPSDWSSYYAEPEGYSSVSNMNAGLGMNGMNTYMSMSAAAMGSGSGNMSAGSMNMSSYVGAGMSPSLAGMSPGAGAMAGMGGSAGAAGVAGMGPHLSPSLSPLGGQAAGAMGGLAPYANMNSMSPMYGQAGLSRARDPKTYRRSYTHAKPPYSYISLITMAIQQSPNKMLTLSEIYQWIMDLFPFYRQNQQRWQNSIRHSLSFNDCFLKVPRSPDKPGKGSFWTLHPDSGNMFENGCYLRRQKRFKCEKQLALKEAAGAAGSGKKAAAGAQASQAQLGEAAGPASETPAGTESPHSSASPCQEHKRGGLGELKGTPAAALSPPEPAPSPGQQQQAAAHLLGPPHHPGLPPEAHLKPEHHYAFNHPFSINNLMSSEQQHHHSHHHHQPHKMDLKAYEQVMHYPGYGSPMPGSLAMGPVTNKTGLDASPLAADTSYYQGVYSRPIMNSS

Experiment [18] in a line: ATG_FoxO_CIS: Attagene CIS-FACTORIAL HepG2 Assay for human Forkhead box O (FoxO) (AID 2282943). Particulars: HepG2 Attagene cis-reporter, FoxO element, mRNA; actives raise or lower the signal. Put shortly:
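Transfected HepG2 reporter cells exposed to test chemical for 24 h; reporter RNA measured by reverse transcription, PCR and fluorescent capillary electrophoresis; curves fitted for increases and decreases against DMSO.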

A short description of experiment [19]: ATG_GATA_CIS: Attagene CIS-FACTORIAL HepG2 Assay for human GATA Binding Protein (AID 2282944). Particulars: HepG2 GATA cis-element reporter, Attagene multiplex mRNA; actives raise or lower the signal. Put shortly: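 Endogenous transcription factor activity was captured through cis-promoter-driven reporters in transfected HepG2 cells. After 24 h exposure, reporter transcripts were quantified by RT-PCR with fluorescent capillary electrophoresis, and responses fitted both directions against DMSO.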

The nature of experiment [20]: ATG_GLI_CIS: Attagene CIS-FACTORIAL HepG2 Assay for human Zinc Finger Protein GLI1 (AID 2282945). The conditions noted are these: HepG2, Attagene cis-factorial reporter mRNA, GLI element; actives raise or lower the signal. Summed up: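 Transiently transfected HepG2 cells report endogenous transcription factor activity via cis-element-driven reporter units. After 24 h compound exposure, reporter mRNA was measured by RT-PCR with capillary electrophoresis; bidirectional fitting against DMSO baseline.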

The source made the active and inactive calls. Rule for the calls: active = hit-call score of the fitted dose curve at least 0.9, where 1 is the maximum; inactive = score below 0.9.

Chain of Transcription factor E2F1 (Homo sapiens) (Q01094 whole entry, looked up): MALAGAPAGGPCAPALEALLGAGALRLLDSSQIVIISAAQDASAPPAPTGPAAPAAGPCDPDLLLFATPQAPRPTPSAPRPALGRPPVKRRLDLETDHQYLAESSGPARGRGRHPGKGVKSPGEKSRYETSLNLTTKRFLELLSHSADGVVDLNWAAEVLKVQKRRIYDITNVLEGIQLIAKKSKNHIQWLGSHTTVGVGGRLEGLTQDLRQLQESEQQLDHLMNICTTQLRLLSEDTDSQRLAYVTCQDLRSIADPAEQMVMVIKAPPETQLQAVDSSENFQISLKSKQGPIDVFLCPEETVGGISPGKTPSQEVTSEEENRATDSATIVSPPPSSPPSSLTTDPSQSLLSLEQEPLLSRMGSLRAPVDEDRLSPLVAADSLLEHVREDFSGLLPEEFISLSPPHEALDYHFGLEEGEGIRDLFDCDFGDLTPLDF
Chain of Retinoic acid receptor alpha (Homo sapiens) (P10276 whole entry, looked up): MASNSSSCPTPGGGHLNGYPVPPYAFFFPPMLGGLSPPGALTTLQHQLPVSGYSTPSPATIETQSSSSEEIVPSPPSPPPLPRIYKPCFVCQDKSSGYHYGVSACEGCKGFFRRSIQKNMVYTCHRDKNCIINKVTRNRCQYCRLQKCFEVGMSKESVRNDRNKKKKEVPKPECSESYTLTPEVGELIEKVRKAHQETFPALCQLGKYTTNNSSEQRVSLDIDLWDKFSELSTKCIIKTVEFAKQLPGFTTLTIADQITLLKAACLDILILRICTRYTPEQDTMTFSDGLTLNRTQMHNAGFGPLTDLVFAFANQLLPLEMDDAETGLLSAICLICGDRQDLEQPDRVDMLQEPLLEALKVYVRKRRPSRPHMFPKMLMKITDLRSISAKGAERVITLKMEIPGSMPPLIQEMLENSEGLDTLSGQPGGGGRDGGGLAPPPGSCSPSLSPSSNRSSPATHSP

As to `O=C(/C=C/C=C/c1ccc2c(c1)OCO2)N1CCCCC1`, the outcome in experiment [1], in [2], in experiment [3], in experiment [5], in [6] and in experiment [7] was inactive. Besides, the compound was called inactive in [9], in experiment [10], in experiment [11], in [12], in experiment [14] and in experiment [15]. Besides, the call in experiment [16], in experiment [17], in [18], in experiment [19] and in [20] was inactive. Besides, the values for the AC50 in experiment [4], in experiment [8] and in experiment [13] were 72.6 µM (active), 176 µM (active) and 100 µM (active), respectively.

`COCc1c(C(C)C)nc(C(C)C)c(/C=C/[C@@H](O)C[C@@H](O)CC(=O)O)c1-c1ccc(F)cc1`: the compound was called inactive in experiment [1], in experiment [2], in experiment [3], in experiment [4], in experiment [5] and in [6]. The call in [7], in experiment [8], in experiment [9], in experiment [10], in [11] and in experiment [12] was inactive. The result in experiment [13], in experiment [14], in [15], in [16], in experiment [17] and in [18] was inactive. Moreover, the compound was classed as inactive in experiment [19] and in experiment [20].

Take `c1cc(N(CC2CO2)CC2CO2)ccc1OCC1CO1` (stereo not given): the AC50 in experiment [1] is 12.6 µM (active); in experiment [3], 91.5 µM (active); in [4] it was 6.98 µM (active); in [7], 25.8 µM (active); in experiment [9], 83.1 µM (active); in experiment [13], 38.7 µM (active). Moreover, in [20], the AC50 was 140 µM (active). Further, the result in experiment [2], in experiment [5], in experiment [6], in [8], in experiment [10] and in experiment [11] was inactive. In addition, the compound was called inactive in experiment [12], in experiment [14], in [15], in experiment [16], in experiment [17] and in [18]. In experiment [19], the call was inactive.

By AC50 is commonly meant the concentration giving half of the maximal activity seen.
